In PubChem BioAssay AID740 (SRMLSC, 2007):
In all, about 96,000 compounds went through this assay and about 65 (0.07%) were called active. Rule as the data show it: active = inhibition above about 25%; inactive = the rest. The sample as a whole holds a higher share of actives than the screen did.

Assay: unspecified inhibition readout at 50 µM (AID 740)
Settings: unspecified screen; stronger effect = higher value

Compound	inhibition
COCCn1c(-c2cccs2)nc2c(c(=O)c3ccccc3n2C)c1=O	12.7% (inactive)
CS(=O)(=O)c1nc(-c2cccs2)cc(C(F)(F)F)n1	26.1% (active)
Cc1nc(SCC(=O)c2ccccc2)n[nH]1	0.25% (inactive)
Cc1ccc(NC(=O)C2=C(O)c3sccc3N(C)S2(=O)=O)cc1	1.91% (inactive)
Cc1ccc(C2NC(=O)NC3=C2CCc2ccccc23)cc1 (stereo not drawn)	85.8% (active)
CCn1cc(C(=O)O)c(=O)c2cc(F)c(N3CCN(C(=O)Nc4ccccc4)CC3)cc21	1.47% (inactive)
COc1ccc(NC(=O)CN2CCCC(C)C2)c([N+](=O)[O-])c1 (stereo not drawn)	0.73% (inactive)
COc1ccc2c(c1OC)C(=O)OC2c1c(O)n(Cc2ccc(F)cc2)c(=O)[nH]c1=O (stereo not drawn)	inactive
N#Cc1ccc2ccn(CC(=O)NC3CCCCC3)c2c1	inactive
COc1ccc(Br)cc1C(=O)Nc1ccc(N2CCN(S(C)(=O)=O)CC2)cc1	0.77% (inactive)
NC(=S)NNc1cccc(Cl)c1	inactive
CC(NC(=O)c1ccc(S(=O)(=O)N(C)C)cc1)c1ccccc1 (stereo not drawn)	26.5% (active)
C=CCSc1nnc(-c2ccc(Cl)cc2Cl)o1	37.9% (active)
O=C(O)CCS(=O)(=O)c1nc(-c2cccs2)cc(C(F)(F)F)n1	inactive
CN(C)c1cccc(C(=O)Nc2ccc3nc4n(c(=O)c3c2)CCCCC4)c1	26.5% (active)
NS(=O)(=O)c1ccc(CCNC(=O)C2CCCN2C(=O)OCc2ccccc2)cc1 (stereo not drawn)	0.02% (inactive)
O=C(NCCN1CCOCC1)N1c2ccccc2Sc2ccccc21	0.23% (inactive)
O=C1NCCCc2c1oc1ccc(O)cc21	38.5% (active)
COc1ccc(NS(=O)(=O)c2ccc(OC)c(N(C)S(=O)(=O)c3ccc(Cl)cc3)c2)cc1	25.8% (active)
CCc1ccc(/C=C/C(=O)c2c(C)cc(C)[nH]c2=O)cc1	24.9% (inactive)
O=C(Nc1ccc(Cl)cc1)N1CCCC1	inactive
Cc1ccc(S(=O)(=O)CC(N)=O)cc1	0.12% (inactive)
COc1ccccc1NC(=O)C1CC(=O)OC1c1ccccc1 (stereo not drawn)	inactive
O=S(=O)(c1ccccc1)N1C2CCC1CC(O)(c1cccnc1)C2 (stereo not drawn)	0.08% (inactive)
NC(=O)c1c(NC(=O)CSc2nnc(-c3ccco3)n2-c2ccccc2)sc2c1CCC2	inactive

Compound	inhibition
COc1cc(C2C(C#N)=C(C)NC3=C2C(=O)c2ccccc23)cc(OC)c1OC (stereo not drawn)	3.83% (inactive)
Cc1ccc(-c2csc3ncn(/N=C/N(C)C)c(=O)c23)o1	0.16% (inactive)
Cc1c(NC(=O)c2cccc(F)c2)c(=O)n(-c2ccccc2)n1C	inactive
CCSc1nnc(-c2ccc(Cl)cc2Cl)o1	1.81% (inactive)
O=C(COC(=O)C(Cc1ccccc1)NC(=O)c1ccco1)NC1CC1 (stereo not drawn)	2.73% (inactive)
CC(c1ccco1)N(C(=O)COc1ccc(Cl)cc1)c1ccccn1 (stereo not drawn)	32.6% (active)
COc1ccccc1-c1nnc(Sc2nc([N+](=O)[O-])nn2C)o1	inactive
CCOC(=O)c1cnn(-c2ccccc2)c1-n1cccc1C(=O)C(=O)Nc1ccccc1	inactive
CC(C)c1ccc(C2NC(=O)NC3=C2CCc2ccccc23)cc1 (stereo not drawn)	5.37% (inactive)
O=C(CSc1ccc2nnc(-c3ccccc3)n2n1)NCc1ccco1	3.91% (inactive)
Cn1nc([N+](=O)[O-])nc1Sc1ccc(C(C)(C)C)cc1	9.59% (inactive)
Cn1c2ccccc2c(=O)c2c(=O)n(C3CCCCC3)c(-c3cccs3)nc21	47.1% (active)
CC(C)(c1ccccc1)c1ccc(OCCn2cnc3ccccc3c2=O)cc1	inactive
CCCCN(CC)CCNc1c(N2CCN(C(=O)OCC)CC2)c(=O)c1=O	inactive
CCCCn1c(=O)c(C(=O)Nc2cnccn2)c(O)c2ccccc21	1.68% (inactive)
O=C(O)CSc1nnc(-c2ccncc2)n1-c1ccc(Cl)cc1	inactive
O=C(CCS(=O)(=O)c1cccc2nsnc12)NCc1ccccc1Cl	79.1% (active)
O=C(c1cnn2c(C(F)(F)F)cc(-c3ccccc3)nc12)N1CCOCC1	37.1% (active)
CN1c2ccccc2C(O)=C(C(=S)Nc2ccccc2)S1(=O)=O	inactive
O=C1CCCN1CCCNc1ccc(S(=O)(=O)N2CCCCC2)cn1	0.14% (inactive)
c1ccc(OCc2nnc3sc(C4COc5ccccc5O4)nn23)cc1 (stereo not drawn)	inactive
COC(=O)c1ccc(C2NC(=S)N(c3ccccc3)C(C)=C2C(=O)Nc2ccccc2OC)cc1 (stereo not drawn)	inactive
CCC(=O)N1CCN(c2ccccc2NC(=O)COc2ccccc2Cl)CC1	inactive
CC(C)(C)OC(=O)NCCc1nnc(SCc2ccc(Cl)cc2Cl)o1	4.81% (inactive)
COc1ccc(-c2cc(C(F)(F)F)nc(N3CCN(Cc4ccccc4)CC3)n2)cc1OC	inactive

Compound	inhibition
COc1cc(OC)c(C2=NOC(C(=O)Nc3cc(C)nn3-c3ccccc3)C2)cc1Cl (stereo not drawn)	0.65% (inactive)
CNS(=O)(=O)c1cccc(C(=O)Nc2cccc(Cl)c2)c1	inactive
COc1cccc(C2=NOC(C(=O)Nc3cc(C)nn3-c3ccccc3)C2)c1OC (stereo not drawn)	inactive
COCCNC(=O)C(c1ccccc1)N(CCOC)C(=O)Cn1nnc2ccccc21 (stereo not drawn)	37.1% (active)
CC(C)(C)c1ccc(OCCN2CCCC2)cc1	inactive
O=C(Nc1c(-c2ccccc2)nc2sccn12)c1ccccc1	48.5% (active)
C(=C\c1ccccc1)/CSc1nnc(-c2cccnc2)o1	0.18% (inactive)
CC(c1ccco1)N(C(=O)Nc1ccc(Cl)cc1)c1ccccn1 (stereo not drawn)	inactive
Cc1cc(C(=O)OCC(=O)Nc2ccc(S(=O)(=O)N3CCOCC3)cc2)c(C)o1	inactive
Cc1sc(-c2ccccn2)nc1OC(=O)c1ccc(Cl)cc1	inactive
CN=C(Nc1cc(C)nn1CCC#N)c1ccc(F)cc1	0.15% (inactive)
O=C(CSc1nnc(Cc2ccccc2)n1Cc1ccco1)NC1CCCC1	4.05% (inactive)
Cc1ccc(S(=O)(=O)N(CC(=O)NC2CCCCCC2)c2ccccc2F)cc1	inactive
O=C(CN(Cc1ccco1)C(=O)c1cc(=O)[nH]c2ccccc12)Nc1ccccc1Br	0.68% (inactive)
O=C(C1CCN(C2CC(=O)N(c3cccc(Cl)c3)C2=O)CC1)N1CCCC1 (stereo not drawn)	0.33% (inactive)
O=C(COc1ccc(Cl)cc1Cl)N1CCN(C/C=C/c2ccccc2)CC1	1.2% (inactive)
Cc1cc(C)n(S(=O)(=O)/C=C/c2ccccc2)n1	40.1% (active)
CC(=O)Nc1cc(C(C)C)c(O)c(C(C)C)c1	0.28% (inactive)
Cc1cc(NC(=O)c2noc3c2CCc2ccccc2-3)no1	inactive
Cc1nnc(SCC(=O)N2c3ccccc3Sc3ccccc32)n1N	0.91% (inactive)
Cc1ccc2c(C)c(C(=O)Nc3cccnc3)oc2c1	90.2% (active)
O=C(COc1ccccc1)Nc1ccc(-c2nnc(-c3ccco3)o2)cc1	inactive
COc1ccc([C@H]2[C@H](C(=O)C(C)(C)C)N3N=Cc4ccccc4C3[C@]23N=C(c2ccccc2)OC3=O)cc1 (stereo partly drawn)	inactive
CC(NC(=O)c1ccc(F)cc1)c1ccccc1 (stereo not drawn)	1.4% (inactive)
Cc1nc2scc(-c3ccco3)c2c(=O)n1/N=C/N(C)C	25.3% (active)

Compound	inhibition
CC1CCN(c2ccc(C(=O)NCc3cccs3)cn2)CC1	inactive
Cc1c(NC(=O)c2ccc(F)cc2)c(=O)n(-c2ccccc2)n1C	inactive
O=C1CSC(=S)N1Cc1cccnc1	28.6% (active)
NC(=O)C1(N2CCCCC2)CCN(C(=O)CSc2nc(C(F)(F)F)cc(=O)[nH]2)CC1	1.15% (inactive)
Oc1ccc2oc3c(c2c1)CCCC3	inactive
O=C(Nc1ccccc1-c1ccccc1)c1ccc(NC(=O)c2ccco2)cc1	61.8% (active)
O=C(Nc1ccc(-c2nnc(-c3ccco3)o2)cc1)C(c1ccccc1)c1ccccc1	0.04% (inactive)
O=C(c1cc(-c2ccc(Cl)cc2)n(-c2ccc(Cl)cc2Cl)n1)N1CCOCC1	27.9% (active)
O=C(c1ccco1)N1N=C(c2cccs2)CC1c1ccc(F)cc1 (stereo not drawn)	6.17% (inactive)
O=C(O)c1ccc(CSCc2ccccc2F)o1	inactive
CCn1c(N2CCN(CC(=O)c3c[nH]c4ccccc34)CC2)nc2c1c(=O)[nH]c(=O)n2C	0.91% (inactive)
CC(C)CCNC(=O)C(c1cccs1)N(CC1CCCO1)C(=O)Cn1nnc2ccccc21 (stereo not drawn)	inactive
O=C(c1ccc(F)cc1)C(CN1CCOCC1)c1ccccc1 (stereo not drawn)	inactive
COc1ccc(S(=O)(=O)Nc2cc(C)c(O)cc2C(C)C)cc1	inactive
COC(=O)CSc1nnc([C@H](Cc2ccccc2)NC(=O)OC(C)(C)C)o1	0.67% (inactive)
C=CCOc1ccc(/C(CC)=N/O)c(OC)c1	1.57% (inactive)
CC(C)(C)OC(=O)NCCc1nnc(SCc2ccc(Cl)cc2)o1	26.6% (active)
CCOC(=O)/C=C1\SCC(=O)N1CC(=O)NC12CC3CC(CC(C3)C1)C2	39.9% (active)
Cc1ccc(/C=C2/SC(=S)N(CC(=O)Nc3ncc(Cc4ccc(C)cc4)s3)C2=O)cc1	0.58% (inactive)
Cc1ccc(-c2nnc3ccc(SCC(=O)NCc4ccco4)nn23)cc1	2.76% (inactive)
O=C(CSc1ncccc1C(=O)O)NCCC1=CCCCC1	inactive
CC(c1ccco1)N(C(=O)COc1ccccc1[N+](=O)[O-])c1ccccn1 (stereo not drawn)	0.73% (inactive)
CN1CCN(c2nc(-c3ccc(Br)cc3)nnc2-c2ccccc2)CC1	inactive
